These results are taken from PubChem BioAssay (EPA / NIEHS).

Where “and” joins values, the source holds several entries; their conditions need not be identical. Equal values may be shown once. Inconclusive results are not listed. Some compounds were tested as several samples or in several runs, with calls that do not always agree. Calls of active or inactive are those of the source. Rule for the calls, unless noted: active = hit-call score of the fitted dose curve at least 0.9, where 1 is the maximum; inconclusive = response in the unintended direction; inactive = score below 0.9.

A short description of experiment [1]: CEETOX_H295R_MTT_cell_viability: Viability Assessment in the CeeTox HT-H295R MTT Assay (AID 2283718; active = hit-call score of the fitted dose curve at least 0.9, where 1 is the maximum; inactive = score below 0.9;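 for AC50: curve fitted both ways so AC50 may mark viability loss or gain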). The essentials: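 MTT reduction (0.5 mg/ml, 4 h at 37 C; absorbance at 570 and 650 nm) gave viability as background-corrected percent change versus controls. H295R cells had 48 h forskolin (10 uM) prestimulation, then 48 h chemical exposure at 0.1% DMSO.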
The nature of experiment [2]: ACEA_ER_AUC_viability: ACEA Biosciences xCELLigence Real-Time Cell Analysis on Estrogen Receptor Agonism for Viability (AID 2283782).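 Note: continuous compound exposure with impedance area under curve over 80 h; hit means loss of impedance signal meaning reduced cell growth or viability.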 Put shortly: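 T-47D; phenol red-free RPMI1640 + 10% CS-FBS; 8 conc., 1:4 serial, max 100 uM final, ≤0.5% DMSO; n = 2; continuous exposure; impedance monitored to 80 h post-dose; AUC vs DMSO.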
The nature of experiment [3]: STM_H9_OrnCyssISnorm_ratio: Stemina devTOX quickPredict H9 human embryonic stem cell (hESC)-based Assay for Ornithine (ORN):Cystine (CYSS) Ratio (AID 2283714). Put shortly: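 Steps: H9 hESCs in pluripotent state dosed 72h, medium plus compound renewed every 24h; conditioned medium from the final 24h deproteinized in 40% acetonitrile; ORN and CYSS quantified by UPLC-HRMS with C13 spike-ins; ratio relative to vehicle.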

The nature of experiment [4]: ACEA_AR_agonist_AUC_viability: ACEA Biosciences xCELLigence Real-Time Cell Analysis on Androgen Receptor Agonism for Viability (AID 2283775).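 For AC50: viability read 80 hours after compound addition.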 The essentials:
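Real-time impedance tracking of 22Rv1 growth, readings every 5 min for 5 h then hourly; area-under-curve viability endpoint at 80 hours, relative to DMSO. Compounds at eight concentrations, 1:4 steps, top 100 uM, n = 2.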

The nature of experiment [5]: ACEA_AR_antagonist_AUC_viability: ACEA Biosciences xCELLigence Real-Time Cell Analysis on Androgen Receptor Antagonism for Viability (AID 2283776).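 Note: 22Rv1 human prostate cancer cells growing on impedance electrode plates; hits lower the growth signal relative to DMSO meaning cytotoxicity.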 The essentials: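 22Rv1 prostate cells, continuous dosing up to 100 uM final (0.5% DMSO max), duplicate plates. Growth measured by impedance; AUC at 80 h, loss of signal vs DMSO.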
Experiment [6] in a line: STM_H9_NormalizedViability: Cytotoxicity Assessment at 120 hours in the Stemina devTOX quickPredict H9 human embryonic stem cell (hESC)-based Assay (AID 2283784). Put shortly: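 Pluripotent H9 hESCs were exposed, with chemical and media replaced every 24 h. Viability was read by CellTiter-Fluor fluorescence, background-corrected and normalized to the 0.1% DMSO neutral control per plate. Loss of signal was fitted.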

For a further experiment, the target named is AR (gene 367) (UniProt P10275). The experiment in a line: ACEA_AR_antagonist_80hr: ACEA Biosciences xCELLigence Real-Time Cell Analysis on Androgen Receptor Antagonism for Proliferation (AID 2283787).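 Note: 22Rv1 human prostate cancer cells with growth followed by electrical impedance; hits lower the impedance growth signal relative to DMSO.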 The essentials: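 Growth-kinetic antagonist readout in 22Rv1 cells, taken 80 h after continuous compound exposure. Activity fitted as signal loss relative to DMSO negative control.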
Chain of AR (gene 367) (P10275 whole entry, looked up): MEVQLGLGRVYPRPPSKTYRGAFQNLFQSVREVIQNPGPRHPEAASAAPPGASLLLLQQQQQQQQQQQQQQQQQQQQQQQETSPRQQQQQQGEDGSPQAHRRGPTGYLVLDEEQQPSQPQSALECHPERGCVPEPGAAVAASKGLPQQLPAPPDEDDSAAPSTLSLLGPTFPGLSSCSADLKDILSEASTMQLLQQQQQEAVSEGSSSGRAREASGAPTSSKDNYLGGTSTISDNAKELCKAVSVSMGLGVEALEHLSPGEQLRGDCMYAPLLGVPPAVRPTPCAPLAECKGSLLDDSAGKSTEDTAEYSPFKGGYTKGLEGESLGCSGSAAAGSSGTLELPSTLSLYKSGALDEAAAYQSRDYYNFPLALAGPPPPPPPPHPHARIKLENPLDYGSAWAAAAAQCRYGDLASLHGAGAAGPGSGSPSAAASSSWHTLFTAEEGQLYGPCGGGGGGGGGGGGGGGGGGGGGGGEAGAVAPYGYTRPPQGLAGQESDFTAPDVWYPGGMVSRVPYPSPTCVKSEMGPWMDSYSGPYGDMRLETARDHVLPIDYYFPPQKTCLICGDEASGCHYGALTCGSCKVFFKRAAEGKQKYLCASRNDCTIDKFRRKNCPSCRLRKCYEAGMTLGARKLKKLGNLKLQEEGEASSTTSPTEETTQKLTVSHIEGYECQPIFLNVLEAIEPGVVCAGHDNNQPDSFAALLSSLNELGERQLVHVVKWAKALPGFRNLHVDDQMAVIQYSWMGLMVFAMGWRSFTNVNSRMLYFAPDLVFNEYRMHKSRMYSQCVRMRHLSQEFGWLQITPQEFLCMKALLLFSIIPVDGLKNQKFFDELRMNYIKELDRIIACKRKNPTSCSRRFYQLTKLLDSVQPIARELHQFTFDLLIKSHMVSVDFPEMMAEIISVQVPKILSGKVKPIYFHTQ

The nature of experiment [7]: Tanguay_ZF_120hpf_ActivityScore_legacy: (Legacy) Oregon State University Tanguay Lab 120 Hour Post-fertilization zebrafish Assay Score for Activity (AID 2283742).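 For AC50: dechorionated Tropical 5D wild-type zebrafish embryos held singly per well; static exposure from 6 hpf until 120 hpf at 28 °C.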 Put shortly: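 Embryos are staged, enzymatically dechorionated at 4 hpf, placed individually at 6 hpf, then held in test chemical (0.64% DMSO) at 28C until 120 hpf. Mortality and malformations are scored by brightfield, with non-mortality endpoints skipped for dead embryos.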

A short description of experiment [8]: STM_H9_OrnithineISnorm_perc: Stemina devTOX quickPredict H9 human embryonic stem cell (hESC)-based Assay for Ornithine (ORN) Metabolite Biomarker, Normalized (AID 2283712; active = hit-call score of the fitted dose curve at least 0.9, where 1 is the maximum; inactive = score below 0.9;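 note: ornithine released into spent medium during last day measured by mass spectrometry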). The essentials:
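Undifferentiated H9 hESCs exposed 72 h with daily media and compound renewal; final 24-h conditioned medium analysed by UPLC-HRMS. Ornithine peak area normalised to spiked C13 standard and to median 0.1% DMSO control; viability by CellTiter-Fluor.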

A short description of experiment [9]: STM_H9_CystineISnorm_perc: Stemina devTOX quickPredict H9 human embryonic stem cell (hESC)-based Assay for Cystine (CYSS) Metabolite Biomarker, Normalized (AID 2283713; active = hit-call score of the fitted dose curve at least 0.9, where 1 is the maximum; inactive = score below 0.9). Put shortly:
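Undifferentiated H9 hESCs exposed 72 h, compound and media replaced every 24 h; final 24-h media analysed by UPLC-HRMS. Cystine normalized to C13 spike-in standard and median 0.1% DMSO control.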

Take `CC(=N[Si](C)(C)C)O[Si](C)(C)C`: the molecule was classed as inactive in [1] and in experiment [2].
Consider `CCCCN(CCO)CCO`, for which, in experiment [3], the outcome was inactive.
With `CC(=O)c1ccc2ccccc2c1`, the result in experiment [1], in experiment [4] and in experiment [5] was inactive.
As for `CCCCCC1C(=O)CCC1CC(=O)OC` (stereo unspecified), the molecule was classed as inactive in experiment [1].
What is called AC50 is the midpoint of the concentration-response curve, whichever way the signal moves. As for `CCOC(=O)C=Cc1ccccc1`, the AC50 in experiment [3] was 24.8 µM (active). For the same molecule, the outcome in experiment [2] and in experiment [6] was inactive.
With `CC(=O)OC(C)(C)C`, the call in experiment [4] was inactive.
As to `CC1=CCC(=C(C)C)CC1`, the molecule was classed as inactive in [4].
With `OCCCO`, the molecule was called inactive in [1] and in experiment [2].
`COC(=O)c1cccc(C(=O)OC)c1`: the outcome (in experiment [1]; in experiment [4]; in experiment [5]; in the experiment with AR (gene 367)) was inactive.
With `CCCCCC(=O)O[C@]1(C(C)=O)CC[C@H]2[C@@H]3CCC4=CC(=O)CC[C@]4(C)[C@H]3CC[C@@]21C`, the AC50 in experiment [1] is 13.4 µM (active); in [5] it was 0.416 µM (active); in experiment [2] it was 49.8 µM (active).
As to `CCCc1ccc(O)cc1`, the call in [1], in [4] and in [5] was inactive.
In the case of `C[C@]12CC[C@@H]3c4ccc(O)cc4CC[C@H]3[C@@H]1CC[C@@H]2O`, the result in [1], in experiment [7], in [4] and in [5] was inactive. Further, the AC50 in [4] is 0.05 µM (active); in experiment [5], 85.9 µM (active).
Turning to `CC(C)(C)c1ccc(S)cc1`, the call in experiment [4] was inactive.
For the molecule `CCCCCCCCCCCCN1CCOCC1`, the outcome in experiment [1] was inactive. Also, the concentration at half-maximal activity (AC50) in [2] was 80.3 µM (active).
As to `COC(=O)C(C)Oc1ccc(Oc2ncc(C(F)(F)F)cc2Cl)cc1` (stereo unspecified), the molecule was called inactive in experiment [1], in experiment [4], in experiment [5] and in [2].
`O=C(c1ccc(OCCN2CCCCC2)cc1)c1c(-c2ccc(O)cc2)sc2cc(O)ccc12`: the outcome in experiment [1] and in experiment [7] was inactive. For the same molecule, the concentration at half-maximal activity (AC50) in experiment [4] was 50 µM (active); in [5], 21.7 µM (active); in [2], 11.1 µM (active) and 17.8 µM (active) and 18 µM (active).
On to `CCCCCCCCCCOC(=O)c1ccccc1C(=O)OCCCCCCCC`, for which the outcome (in experiment [1]; in experiment [4]; in [5]; with AR (gene 367)) was inactive.
`C=C(C)C(N)=O`: the outcome in experiment [7], in experiment [4] and in [5] was inactive.
Turning to `NC(=O)c1cccnc1`, the molecule was classed as inactive in experiment [4].
In the case of `c1ccc(OCCOc2ccccc2)cc1`, the molecule was called inactive in experiment [1], in experiment [4], in [5] and in experiment [2].
As for `CC(=O)OC/C=C(C)/C=C/C=C(C)/C=C/C1=C(C)CCCC1(C)C`, the AC50 in experiment [3] is 78.1 µM (active); in [1] it was 73.7 µM (active); in experiment [2], 68.5 µM (active); in experiment [6], 87.5 µM (active).
In the case of `CCCCOCCOCCO`, the molecule was classed as inactive in [7], in experiment [4] and in [5].
Turning to `COC(=O)c1ccc(C(=O)OC)cc1`, the outcome in [8], in experiment [9], in experiment [3], in [1], in experiment [4] and in [5] was inactive. The molecule was classed as inactive in [2] and in experiment [6]. The AC50 in experiment [7] was 77.4 µM (active).
Consider `NCCN1CCNCC1`, for which the molecule was classed as inactive in experiment [4].
